Data as given in PubChem BioAssay (NCATS).
Inconclusive results are not listed. Active and inactive are the calls of the source. The call rests on the fitted dose curve; in most records, active means well fitted curve in the direction sought with a large enough effect; inconclusive means small, poorly fitted or top-dose-only effect, or another doubt; inactive means no such curve, though single readings can be large; an effect the other way counts as inactive or inconclusive.

What was measured:
[1] = qHTS of pediatric cancer cell lines to identify multiple opportunities for drug repurposing: Primary screen for BT-12 cells (AID 1347101); further: nearly all actives have a fitted effect of over 25% in size; further: potency means the concentration at half of the fitted maximal effect
In short: (§1)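 Cells (500-1,000/well) rested 5 h, then received compounds for 48 h; metabolically active cells were measured by CellTiter-Glo luminescence. Final concentrations spanned up to 46 µM (MIPE, 11-point) or 0.59 nM-46 µM (NPC, 8-point) in primary screens, 11-point in follow-ups.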

[2] = qHTS of pediatric cancer cell lines to identify multiple opportunities for drug repurposing: Primary screen for OHS-50 cells (AID 1347103); further: potency means the concentration at half of the fitted maximal effect; nearly all actives have a fitted effect of over 40% in size
In short: as §1

[3] = qHTS of pediatric cancer cell lines to identify multiple opportunities for drug repurposing: Primary screen for RD cells (AID 1347104); further: nearly all actives have a fitted effect of over 55% in size; further: potency means the concentration at half of the fitted maximal effect
In short: (§2)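 Following a 5-hour attachment period, cells at 500-1,000/well received compounds and were cultured for 48 hours. CellTiter-Glo was added and luminescence read to estimate viable, metabolically active cells.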

[4] = qHTS of pediatric cancer cell lines to identify multiple opportunities for drug repurposing: Primary screen for control Hh wild type fibroblast cells (AID 1347106);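 further: a drop in luminescence marks cytotoxicity and a rise apparent proliferation; nearly all actives have a fitted effect of over 55% in size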
In short: (§3)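 Cells (500-1,000/well) in growth media were settled 5 h at 37 degrees C, then given compounds for 48 h. Viability was read as CellTiter-Glo luminescence. Primary runs used MIPE at 11 points (0.78 nM-46 µM) and NPC at 8 points (0.59 nM-46 µM); follow-ups used 11 points.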

[5] = qHTS of pediatric cancer cell lines to identify multiple opportunities for drug repurposing: Primary screen for Rh30 cells (AID 1347107); further: nearly all actives have a fitted effect of over 75% in size
In short: as §3

[6] = qHTS of pediatric cancer cell lines to identify multiple opportunities for drug repurposing: Confirmatory screen for NB1643 cells (AID 1347109); further: potency means the concentration at half of the fitted maximal effect; nearly all actives have a fitted effect of over 45% in size
In short: as §3

[7] = qHTS of pediatric cancer cell lines to identify multiple opportunities for drug repurposing: Confirmatory screen for A673 cells (AID 1347110);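 further: cells exposed to compound for 48 h before the viability read; nearly all actives have a fitted effect of over 65% in size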; further: potency means the concentration at half of the fitted maximal effect
In short: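 qHTS titration format: primary MIPE 0.78 nM-46 µM (11 pts), NPC 0.59 nM-46 µM; confirmation 11 pts. 48 h, CTG luminescence.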

[8] = qHTS of pediatric cancer cell lines to identify multiple opportunities for drug repurposing: Confirmatory screen for SK-N-MC cells (AID 1347111);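 further: potency means the concentration at half of the fitted maximal effect; cells exposed to compound for 48 h before the readout; nearly all actives have a fitted effect of over 70% in size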
In short: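 Metabolically active cells were quantified by ATP-dependent luminescence (CellTiter-Glo, 15 min at room temperature) following 48 h treatment. Cells had been plated at 500-1,000 per well and settled for 5 h beforehand.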

[9] = qHTS of pediatric cancer cell lines to identify multiple opportunities for drug repurposing: Confirmatory screen for NB-EBc1 cells (AID 1347115);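 further: cells exposed to compound for 48 h before the viability read; nearly all actives have a fitted effect of over 45% in size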; further: potency means the concentration at half of the fitted maximal effect
In short: as §3

[10] = qHTS of pediatric cancer cell lines to identify multiple opportunities for drug repurposing: Confirmatory screen for TC32 cells (AID 1347118);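 further: potency means the concentration at half of the fitted maximal effect; cells exposed to compound for 48 h before the read; nearly all actives have a fitted effect of over 65% in size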
In short: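 Measured quantity: luminescence from CellTiter-Glo, reflecting metabolically active TC32 cells following 48 h of compound. Curves came straight from multi-point titrations, with 8 or 11 points in primary and 11 in confirmatory screening.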

[11] = qHTS of pediatric cancer cell lines to identify multiple opportunities for drug repurposing: Confirmatory screen for MG 63 (6-TG R) cells (AID 1347119); further: nearly all actives have a fitted effect of over 55% in size; further: potency means the concentration at half of the fitted maximal effect
In short: as §3

[12] = qHTS of pediatric cancer cell lines to identify multiple opportunities for drug repurposing: Confirmatory screen for control Hh wild type fibroblast cells (AID 1347121); further: nearly all actives have a fitted effect of over 70% in size
In short: as §3

[13] = qHTS of pediatric cancer cell lines to identify multiple opportunities for drug repurposing: Primary screen for MG 63 (6-TG R) cells (AID 1347105); further: nearly all actives have a fitted effect of over 50% in size; further: potency means the concentration at half of the fitted maximal effect
In short: as §2

[14] = qHTS of pediatric cancer cell lines to identify multiple opportunities for drug repurposing: Primary screen for Rh18 cells (AID 1347102); further: nearly all actives have a fitted effect of over 65% in size
In short: as §3

[15] = qHTS of pediatric cancer cell lines to identify multiple opportunities for drug repurposing: Primary screen for Rh41 cells (AID 1347108); further: nearly all actives have a fitted effect of over 70% in size; further: potency means the concentration at half of the fitted maximal effect;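 on activity change, negative = cytotoxic: luminescence drop marks cytotoxic hits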
In short: as §2

[16] = qHTS of pediatric cancer cell lines to identify multiple opportunities for drug repurposing: Confirmatory screen for LAN-5 cells (AID 1347113); further: potency means the concentration at half of the fitted maximal effect; nearly all actives have a fitted effect of over 65% in size
In short: as §3

[17] = qHTS of pediatric cancer cell lines to identify multiple opportunities for drug repurposing: Confirmatory screen for BT-37 cells (AID 1347117); conditions: BT-37 pediatric cancer cells, viability; activity change, negative = cytotoxic: at 45.9 µM (top of the series); further: potency means the concentration at half of the fitted maximal effect; nearly all actives have a fitted effect of over 55% in size
In short: as §3

[18] = qHTS of pediatric cancer cell lines to identify multiple opportunities for drug repurposing: Confirmatory screen for BT-12 cells (AID 1347112)
In short: as §3

[19] = qHTS of pediatric cancer cell lines to identify multiple opportunities for drug repurposing: Confirmatory screen for DAOY cells (AID 1347114); further: nearly all actives have a fitted effect of over 65% in size; further: potency means the concentration at half of the fitted maximal effect
In short: (§4)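 Viability measured as metabolically active cells via CellTiter-Glo luminescence following 48 hours of compound exposure, 11-point dilutions in confirmatory testing. 500-1,000 cells/well plated 5 hours before dosing; controls were DMSO and 2.3 µM bortezomib.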

[20] = qHTS of pediatric cancer cell lines to identify multiple opportunities for drug repurposing: Confirmatory screen for SJ-GBM2 cells (AID 1347116); further: nearly all actives have a fitted effect of over 60% in size; further: potency means the concentration at half of the fitted maximal effect
In short: as §4

Measured: Potency

CCc1cc(C(C)=NOCc2ccc(C3CCCCC3)c(C(F)(F)F)c2)ccc1CN1CC(C(=O)O)C1
inactive: [4] | [5] | [9] | [11] | [12]
active: [1] 3.06 µM | [2] 8.63 µM | [3] 5.9 µM | [6] 29.3 µM | [7] 13.1 µM | [8] 8.27 µM | [10] 9.27 µM

CC(C)[C@H](CO)Nc1nc(Nc2cccc(Cl)c2)c2ncn(C(C)C)c2n1
inactive: [4]
active: [1] 21.7 µM | [2] 13.7 µM | [3] 18.7 µM | [13] 2.96 µM

CC[C@H]1OC(=O)[C@H](C)[C@@H](O[C@H]2C[C@@](C)(OC)[C@@H](O)[C@H](C)O2)[C@H](C)[C@@H](O[C@@H]2O[C@@H](C)C[C@H](N(C)C)[C@@H]2O)[C@](C)(O)C[C@@H](C)C(=O)[C@H](C)[C@@H](O)[C@]1(C)O
inactive: [1] | [14] | [3] | [13] | [5]

COc1ccc(S(=O)(=O)Nc2cc(-c3c(O)ccc4ccccc34)c(O)c3ccccc23)cc1
inactive: [4]
active: [1] 30.6 µM | [2] 10.9 µM | [3] 29.6 µM | [13] 18.7 µM | [15] 18.7 µM

c1ccc(CNc2nc(NCc3ccccc3)c3ccccc3n2)cc1
active: [1] 24.3 µM | [2] 30.6 µM | [3] 16.6 µM | [15] 18.7 µM

COc1cccc2c1C(=O)c1c(O)c3c(c(O)c1C2=O)C[C@@](O)(C(=O)CO)C[C@@H]3O[C@H]1C[C@H](N)[C@H](OC2CCCCO2)[C@H](C)O1 (some centres undefined)
inactive: [14] | [5]
active: [1] 2.43 µM | [3] 13.2 µM | [6] 1.65 µM | [7] 2.61 µM | [8] 0.737 µM | [16] 1.17 µM | [9] 1.65 µM | [17] 0.928 µM | [10] 0.465 µM | [11] 1.47 µM

Oc1ccc(-c2ccc(-c3cc(Nc4cccc(CNC5CC5)c4)n[nH]3)cc2)c(O)c1
inactive: [4] | [11] | [12]
active: [1] 7.69 µM | [2] 1.09 µM | [3] 10.5 µM | [15] 14.8 µM | [7] 2.33 µM | [8] 0.827 µM | [18] 8.27 µM | [16] 2.33 µM | [19] 6.57 µM | [20] 14.7 µM | [17] 6.57 µM | [10] 2.33 µM

CCCCCCCN(CC)CCCC(O)c1ccc(NS(C)(=O)=O)cc1 (centres undefined)
inactive: [1] | [14] | [3] | [13] | [4] | [15]

COC(=O)C=CC(=O)OC
active: [13] 0.235 µM | [15] 23.5 µM | [8] 3.29 µM | [9] 20.8 µM | [17] 3.29 µM | [10] 3.29 µM | [11] 13.1 µM
inactive: [1] | [14] | [5] | [7] | [19] | [20] | [12]
